Assay outcomes (PubChem BioAssay)
HCV inhibitor – blocks hepatitis C virus; Huh7.5.1 HCVcc-Cre infection, luciferase reporter, 44 h; Potency, µM (series often up to 41.8 µM), for the others: at the highest dose activity change, negative = inhibition, actives largely listed as inhibitors; 340,000 tested, 3.4% active; AID 651820; active = well fitted inhibition curve with a large enough effect; inconclusive = small, poorly fitted or top-dose-only effect, or another doubt; inactive = no such curve, though single readings can be large or run the other way; note: potency is the fitted concentration of half-maximal effect
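1,000 cells/well; 4 h culture; + compound; + HCVcc-Cre (~0.5 moi); 44 h; luciferase substrate, RT 15 min; read 15 sec.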
Marburg entry inh – inhibitors of Marburg virus binding or cell entry | Marburg virus pseudotyped entry inhibition, cell reporter | Potency, µM (top dose mostly 37.8 µM), inactives show at the top dose activity change, negative = inhibition, usual class: inhibitors | 300,000 tested, 1.8% active | AID 540276; calls by dose curve; tested in HEK293 cells; note: potency is the fitted concentration of half-maximal effect
HCMV antiviral – inhibitors of human cytomegalovirus. 410,000 tested, 4.5% active. HFF cells, HCMV-luciferase reporter, 72 h; stronger effect = lower value. activity change, negative = inhibition, % at 57.5 µM; in the data active = activity change below about -60%; inconclusive = no clear call, values can overlap the other calls; inactive = above about -39%
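After 16 h attachment at 37C, HFF cells received test compound and HCMV-luciferase (1 PFU/cell); reporter luminescence read 72 h later, data normalized against buffer-only and known inhibitor Salinomycin.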
FMDV inh – foot and mouth disease virus antiviral activity | FMDV antiviral cell-based qHTS | 410,000 tested, 1.2% active | Potency, µM (highest dose often 57.9 µM), inactives show top-dose activity change, negative = inhibition, most hits filed as inhibitors; calls by dose curve; tested in HEK293T cells; note: read-out not given here; potency is the fitted concentration of half-maximal effect; nearly all actives have a fitted effect of over 45% in size
Lassa entry inh – inhibitors of Lassa virus binding or cell entry | Lassa virus pseudotype entry inhibition, cell reporter | Potency, µM (titrated, usually from 37.9 µM), inactives show top-dose activity change, negative = inhibition, hits mostly inhibitors | 300,000 tested, 1.2% active | AID 540256; calls by dose curve; tested in HEK293 cells; note: potency is the fitted concentration of half-maximal effect; nearly all actives have a fitted effect of over 50% in size
* = called active by the depositor; ! = a repeat was not active; [ ] = dose if it differs, or a comment. Rows were chosen to be rich in hits. Some 7.9% of all compounds tested hit in one or more screens of this group. % is set by controls: 0 for no effect and ±100 for the full control effect.

Screening Cc1ccccc1CNC(=O)c1ccc(-n2c(C)cc3c2CCCC3)cc1 returned HCMV antiviral -35, FMDV inh 1% and Lassa entry inh inconclusive.
C=CCn1c(C)csc1=Nc1ccc(C(C)=O)cc1 was read as HCV inhibitor 17%, Marburg entry inh -12%[46.1 µM], HCMV antiviral -21, FMDV inh 43% and Lassa entry inh -18%.
COc1cccc(C(O)c2nc(-c3ccncc3)cs2)c1 (centres undefined) was read as HCMV antiviral -76* and FMDV inh inconclusive.
For CCOc1ccccc1CNC(=O)C1CCN(c2nn3cc(-c4ccc(F)cc4)nc3s2)CC1 the results were HCMV antiviral active, FMDV inh 33% and Lassa entry inh 14%[46.1 µM].
Screening COc1ccc(-c2csc(C(O)c3ccc(OC)cc3)n2)cc1 (centres undefined) returned HCMV antiviral -72* and FMDV inh -25%.
`Cc1ccc(S(=O)(=O)n2nc(-n3c(C)ccc3C)c3c(F)cccc32)c2ccccc12` gave HCV inhibitor 8%, Marburg entry inh 11µM*, HCMV antiviral 16, FMDV inh -13% and Lassa entry inh -20%[46.1 µM].
COC(=O)COc1ccc(/C=N/NC(=O)CN(c2ccccc2OC)S(=O)(=O)c2ccccc2)cc1 was read as HCV inhibitor inconclusive, Marburg entry inh -15%[46.1 µM], HCMV antiviral -100*, FMDV inh inconclusive and Lassa entry inh -1%.
COc1ccc(NC(=O)N2CCC(n3c(C)nc4cccnc43)CC2)cc1OC was read as HCMV antiviral 5, FMDV inh -7% and Lassa entry inh 16%[46.1 µM].
O=C1C(Cl)=C(NCCN2CCCCC2)C(=O)c2ccccc21 was read as HCV inhibitor 7.9µM* and FMDV inh 40µM*.
`N#Cc1c(N)n(CCNC(=O)c2cccs2)c2nc3ccccc3nc12` gave HCV inhibitor 9%, Marburg entry inh -2%, HCMV antiviral -34, FMDV inh -12% and Lassa entry inh -13%.
COc1ccc(/C=C/C(=O)NC(C)CCc2ccccc2)cc1 (centres undefined) was read as HCV inhibitor -2%, Marburg entry inh 17%, HCMV antiviral -60*, FMDV inh 7% and Lassa entry inh -5%.
Screening CC(=O)Nc1ccc(S(=O)(=O)N2CCC(Oc3ccc(-n4cnnn4)cc3)CC2)cc1 returned HCV inhibitor -6%, Marburg entry inh inconclusive, HCMV antiviral -89*!, FMDV inh inconclusive and Lassa entry inh inconclusive.
Screening COc1ccc(C(=O)NCCn2cc(SCC(=O)Nc3ccccc3)c3ccccc32)cc1OC returned Marburg entry inh -21%[46.1 µM], HCMV antiviral -14, FMDV inh -22% and Lassa entry inh -17%[46.1 µM].
For Cc1cc(NC(=O)CSc2nc(C3CCCCC3)nc3ccccc23)no1 the results were HCV inhibitor -9%, Marburg entry inh -21%, HCMV antiviral -76*, FMDV inh inconclusive and Lassa entry inh -15%.
Screening CC(C)(C)C(=O)Cn1ncc(Cl)c(Cl)c1=O returned HCV inhibitor inconclusive, HCMV antiviral -100* and FMDV inh inconclusive.
Screening Nc1ccn(C2OC(CO)C(O)C2O)c(=O)n1 (centres undefined) returned FMDV inh 3%.
For Cc1cccc(Cc2nnc(CCC(=O)N(CC3CC3)CC3CCCO3)o2)c1 (centres undefined) the results were HCV inhibitor 22%, Marburg entry inh inconclusive, HCMV antiviral 22, FMDV inh 35% and Lassa entry inh -2%[46.1 µM].
Screening O=S(=O)(c1cccs1)N1CCN(c2ccc(Cl)cc2)CC1 returned HCV inhibitor -6%, Marburg entry inh 6%[46.1 µM], HCMV antiviral -35, FMDV inh -6% and Lassa entry inh -12%[46.1 µM].
Screening Cc1cccc(CSc2nc3c(c(-c4cccs4)c2C#N)CN(C)CC3)c1 returned HCV inhibitor inconclusive, Marburg entry inh inconclusive, HCMV antiviral -3, FMDV inh -16% and Lassa entry inh inconclusive.
Screening Cc1cc(C)nc(/N=C(\N)Nc2ccc(-c3ccccc3)cc2)n1 returned HCV inhibitor 11µM*, Marburg entry inh inconclusive, HCMV antiviral inconclusive, FMDV inh inconclusive and Lassa entry inh inconclusive.
`COc1ccc(-n2c(-c3ccc(C)cc3)nc3ccccc3c2=O)cc1` gave HCV inhibitor -21%, Marburg entry inh 17%, HCMV antiviral inconclusive, FMDV inh 18% and Lassa entry inh -20%.
For C[C@@H](C(=O)NCCc1ccccc1F)N1C(=O)N2CCc3c([nH]c4ccccc34)[C@@]2(C)C1=O the results were HCV inhibitor 6.3µM*, HCMV antiviral 5 and FMDV inh 0%.
For CCc1cccc(NC(=O)CCS(=O)(=O)c2ccc3nc(C)sc3c2)c1 the results were HCMV antiviral -17, FMDV inh 5% and Lassa entry inh -16%[46.1 µM].
For Cn1c2ccccc2c2c(C(=O)N3CCN(c4cccc(Cl)c4)CC3)cn(C3CCCCC3)c(=O)c21 the results were Marburg entry inh 7.1µM*, HCMV antiviral inconclusive, FMDV inh -22% and Lassa entry inh inconclusive.
C=CCOC(=O)C1=C(C)NC(=S)NC1/C=C/c1ccccc1 (centres undefined) was read as HCV inhibitor inconclusive, Marburg entry inh -13%, HCMV antiviral -19, FMDV inh inconclusive and Lassa entry inh 7%.
`CCc1cc2c(nc1CC)CCN(CCC(C)=NOC[C@H]1O[C@H](c3ccccc3)C=C[C@H]1Oc1ccc(OC)cc1)C2` gave Marburg entry inh -25%[14.2 µM].
`COc1cc(C(=O)OCC(=O)Nc2sccc2C(N)=O)cc(OC)c1OC` gave HCV inhibitor inconclusive, HCMV antiviral 52 and FMDV inh inconclusive.
Screening CCOC(=O)Cn1c2c(c(=N)c3c1CCC3)CCC2 returned HCV inhibitor -15%, Marburg entry inh 11%, HCMV antiviral 2, FMDV inh 0% and Lassa entry inh 7%.
`Cc1cccc(CNS(=O)(=O)c2ccc3[nH]c(=O)ccc3c2)c1` gave HCMV antiviral -3, FMDV inh inconclusive and Lassa entry inh 1%[46.1 µM].
Clc1cccc(-c2cc3nc4c(c(NCc5ccco5)n3n2)CCCC4)c1 was read as HCV inhibitor 10µM*, Marburg entry inh -28%, HCMV antiviral 95 and Lassa entry inh -3%.
Screening O=C(O)c1ccc(N/N=C/c2c[nH]c3ccccc23)cc1 returned HCV inhibitor 13%, HCMV antiviral -65* and FMDV inh 6.3µM*.
COC1=C(OC)CC2=C(CCN=C2/C(=N\O)C2CCC(OC)C(OC)C2)C1 (centres undefined) was read as Marburg entry inh -4%[46.1 µM].
Screening O=C(Oc1ccc2c(-c3ccccc3)cc(=O)oc2c1)c1cccs1 returned HCV inhibitor 8%, Marburg entry inh 13%, HCMV antiviral -67*, FMDV inh 2% and Lassa entry inh 1%[46.1 µM].
